Screening results (PubChem)
Most compounds without a hit are left out; they make up all but 3.5% or so of the library.
Tau fluor counter: counter-screen for tau fibril formation inhibitors; Potency, µM (top dose mostly 57.7 µM), inactives show at the highest dose activity change, negative = decrease; tau K18 P301L Alexa594 fluorescence, heparin fibrillization; AID 1463; 280,000 compounds, 0.93% hits; also: nearly all actives have a fitted effect of over 55% in size
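Human K18 P301L tau (15 uM unlabeled plus 0.24 uM Alexa 594-labeled, final) in 100 mM sodium acetate pH 7 was mixed with compound and 20 uM heparin and incubated 6 hr at 37 C.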
TR SRC2 fluor cs: Texas Red fluorescence interference in TRb-SRC2 counter-screen | TRb/SRC2 Texas Red total fluorescence interference | Potency, µM (titrated, usually from 106 µM), for the others: top-dose fluorescence change, negative = quenching | 280,000 compounds, 0.29% hits | AID 1479; active = well fitted curve in either direction with a large enough effect; inconclusive = small, poorly fitted or top-dose-only effect
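Flags fluorescent or light-absorbing compounds by total fluorescence, S + 2P, at 555 nm excitation and 632 nm emission. Mixture: 20 nM Texas Red SRC2 peptide, 0.6 uM human TRb LBD, 1 uM T3, 5% DMSO; compound exposure 5 h at ambient temperature.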
Tau fibril FP: blocks human tau fibril formation measured by polarization; K18 P301L tau heparin fibrillization, Alexa594 FP, 6 h; Potency, µM (series often up to 57.7 µM), without a hit: at the top dose activity, negative = inhibition, usual class: inhibitors; 280,000 compounds, 0.39% hits; AID 1468; also: nearly all actives have a fitted effect of over 55% in size
Target sequence (P10636 561-689 P618L limits assumed): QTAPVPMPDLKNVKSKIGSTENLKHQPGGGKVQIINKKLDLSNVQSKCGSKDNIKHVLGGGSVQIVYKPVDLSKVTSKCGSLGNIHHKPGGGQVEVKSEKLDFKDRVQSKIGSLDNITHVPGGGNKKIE
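FP of Alexa 594-tau after heparin (20 uM) induction. Substrate: human K18 P301L, 15 uM unlabeled, 0.24 uM labeled. Buffer 100 mM sodium acetate pH 7. 6 hr, 37 C.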
TRb SRC2 PPI: TRbeta-SRC2 interaction inhibition; P10828; TRbeta-SRC2 peptide binding, fluorescence polarization; receptor liganded with 1 µM T3; Potency, µM (series often up to 106 µM), inactives show at the highest dose activity change, negative = inhibition, actives largely listed as inhibitors; 280,000 compounds, 0.065% hits; AID 1469;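 also: plate controls were bound peptide for no effect and peptide without receptor for full effect; nearly all actives have a fitted effect of over 50% in size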
Target sequence (P10828 whole entry, looked up): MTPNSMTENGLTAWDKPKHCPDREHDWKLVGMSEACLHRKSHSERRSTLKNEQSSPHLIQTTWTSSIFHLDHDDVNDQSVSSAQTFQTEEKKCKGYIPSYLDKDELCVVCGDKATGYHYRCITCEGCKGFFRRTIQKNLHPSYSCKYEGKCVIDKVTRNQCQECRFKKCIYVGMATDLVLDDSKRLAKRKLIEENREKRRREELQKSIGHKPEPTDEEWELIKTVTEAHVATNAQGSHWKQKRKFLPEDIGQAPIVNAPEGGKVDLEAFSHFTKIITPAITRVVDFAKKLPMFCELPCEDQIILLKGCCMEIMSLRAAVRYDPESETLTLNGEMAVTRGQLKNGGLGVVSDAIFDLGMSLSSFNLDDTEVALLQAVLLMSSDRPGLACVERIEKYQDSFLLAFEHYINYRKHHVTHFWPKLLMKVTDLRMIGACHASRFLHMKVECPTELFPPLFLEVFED
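A fluorescence polarization screen tested compounds at multiple concentrations against complex formation between 0.6 uM TRb ligand-binding domain and 20 nM Texas Red SRC2 peptide, with 1 uM T3 present; readout after 5 hr.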
Tau ThT inhib: blocks human tau fibril formation measured by thioflavin T; P10636; recombinant tau K18 P301L, heparin-induced fibrillization, ThT fluorescence; Potency, µM (top dose mostly 57.4 µM), inactives show at the highest dose activity, negative = inhibition, most hits filed as inhibitors; 270,000 compounds, 2.1% hits; AID 1460; also: nearly all actives have a fitted effect of over 55% in size
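Using a mix of unlabeled (15 uM) and Alexa 594-labeled (0.24 uM) tau K18 P301L, heparin-triggered fibrillization over 6 hr at 37 C was scored by ThT fluorescence.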
JMJD2E inh: JMJD2E (human) inhibition. B2RXH2. JMJD2E catalytic domain, FDH-coupled NADH fluorescence (FDH is formaldehyde dehydrogenase). Potency, µM (highest dose often 57.1 µM), inactives show top-dose activity change, negative = inhibition, actives largely listed as inhibitors. 230,000 compounds, 1.6% hits; active = well fitted inhibition curve with a large enough effect, not every such curve was filed as active; inconclusive = small, poorly fitted or top-dose-only effect, or another doubt; inactive = no such curve, though single readings can be large or run the other way;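 also: 0% = wells with enzyme and -100% = buffer wells without enzyme; nearly all actives have a fitted effect of over 50% in size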
The depositor's hits bear a star; ? = inconclusive; / = no result given; [ ] = remark or other dose. Unless noted, calls follow the shape of the dose curve; as a rule, active = well fitted curve in the direction sought with a large enough effect; inconclusive = small, poorly fitted or top-dose-only effect, or another doubt; inactive = no such curve, though single readings can be large; an effect the other way counts as inactive or inconclusive. Unless noted, % is scaled to controls: 0 for no effect and ±100 for the full control effect; potency is read from the fitted curve at half-maximal effect.

SMILES	Tau fluor counter	TR SRC2 fluor cs	Tau fibril FP	TRb SRC2 PPI	Tau ThT inhib	JMJD2E inh
COc1cc([C@@H]2Oc3cc([C@H]4Oc5cc(O)cc(O)c5C(=O)[C@H]4O)ccc3O[C@H]2CO)ccc1O	?	-13.3%	-1.4%	11.2%	?	28.2µM*
O=C1c2cccc3cc([N+](=O)[O-])cc(c23)C(=O)N1CCN1CCCC1	?	-2.1%	13.1%	1.3%	/	?
Nc1cc(Cl)nc(N/N=C/c2ccc([N+](=O)[O-])cc2)n1	-22.6%	-0.3%	3.5%	-0.5%	5.62µM*	4.3%
Cc1cc(/C([O-])=C(/C(=S)Nc2ccc(F)cc2)[n+]2ccccc2)c(C)n1-c1ccc(F)cc1	?	-0.7%	-10.7%	1.0%	28.2µM*	-11.5%
COC(=O)c1c(SCC(=O)Nc2cccc(Cl)c2C)[nH]c2ccccc2c1=O	-27.2%	-1.4%	?	6.2%	15.8µM*	/
O=C(N/N=C/c1ccc([N+](=O)[O-])s1)c1ccccc1	-18.6%	-24.3%	4.3%	3.2%	?	-3.7%
CN(C)c1ccc(C(c2nnnn2C(C)(C)C)N2CCN(C(=O)c3ccco3)CC2)cc1 (configuration not stated)	?	-0.6%	-14.2%	0.4%	15.8µM*	-7.5%
N#CC(C#N)=C1NC2(CCCCC2)Cc2ccccc21	-9.8%	-5.3%	-4.4%	-1.7%	-2.9%	2.4%
CCOC(=O)c1c(CN2CCOCC2)n(-c2ccccc2)c2cc(Br)c(OC)cc12	-10.6%	-6.0%	4.0%	-5.1%	-16.2%	-3.1%
Cc1cc(C)cc(Nc2sc(C(=O)c3ccccc3)c(N)c2S(=O)(=O)c2ccccc2)c1	-11.5%	-1.6%	-3.6%	-0.3%	-0.3%	/
CCN1CCN(C(=O)c2ccc(N3CC4CC(C3)c3cccc(=O)n3C4)c([N+](=O)[O-])c2)CC1 (configuration not stated)	-5.3%	-1.3%	-5.6%	-2.8%	-12.9%	3.4%
CCN1C(=O)N[C@@H](c2ccc(Br)cc2)C(C(C)=O)=C1C	0.0%[11.6 µM]	-0.6%[11.2 µM]	-7.0%[11.6 µM]	2.9%[11.2 µM]	0.2%[11.5 µM]	4.2%[11.4 µM]
CNc1cc([N+](=O)[O-])ccc1N/C=C/C(=O)c1cccs1	?	-1.7%	9.8%	5.6%	15.8µM*	-1.3%
Cc1cc(O)c(C(c2ccccc2Cl)N2CCCCC2)c(=O)n1Cc1ccco1 (configuration not stated)	6.6%	-2.0%	7.0%	-2.3%	-10.7%	/
Cc1ccc(NC(=O)c2ccccc2)cc1	-10.0%	0.8%	-4.1%	3.7%	?	4.5%
CC(NC(=O)c1ccnn1C)C1CCCO1 (configuration not stated)	-1.8%	-2.1%	-5.7%	5.9%	3.4%	12.9%
Cc1nc(-c2coc3c(O)c(O)ccc3c2=O)cs1	?	-3.9%	-11.5%	7.2%	?	7.08µM*
O=S(=O)(c1ccc(NC(=S)N/N=C/c2ccc(O)c(O)c2)cc1)N1CCOCC1	?	-5.0%	2.1%	-10.1%	?	12.6µM*
O=C(Nc1ccc(N2CCCCC2)cc1)c1ccc(F)cc1	-5.2%	-4.1%	10.5%	-9.8%	-16.2%	5.7%
CCCOc1ccc(C(=O)Nc2ccc(N3CCN(C(C)=O)CC3)cc2)cc1	-18.6%	-0.7%	-3.0%	-11.9%	2.24µM*	-23.4%
CCN1/C(=C/c2sc(-c3ccccc3C)c[n+]2C)Sc2ccccc21	-1.0%	-0.9%	2.1%	-1.2%	?	-21.0%
CN(C)C(=O)c1ccc(COc2ccccc2Br)o1	7.8%	-0.2%	6.3%	5.7%	-6.8%	1.0%
COC(=O)c1c(NC(=O)CN2C(=O)c3ccccc3C2=O)sc(Cc2ccc3c(c2)OCO3)c1C	?	-0.4%	?	0.2%	-11.8%	-2.0%
O=C1C(C=Nc2ccccc2)=C(O)c2ccccc21	-14.4%	-0.9%	7.2%	-1.0%	?	9.0%
Oc1ccc(F)c2cccnc12	-5.5%	-6.0%	-15.4%	-3.0%	-11.8%	20µM*
SMILES	Tau fluor counter	TR SRC2 fluor cs	Tau fibril FP	TRb SRC2 PPI	Tau ThT inhib	JMJD2E inh
Cc1ccc(CNCc2ccccc2Cl)s1	-16.4%	-2.5%	-4.2%	1.7%	-11.5%	/
NC(=O)CC(NC(=O)c1ccccc1)c1ccc(NCc2ccc(F)cc2)c([N+](=O)[O-])c1 (configuration not stated)	-20.1%	-3.2%	2.3%	6.2%	25.1µM*	-14.5%
Nc1nc(N)c(S(=O)(=O)c2ccccc2)c(Nc2ccc(Br)cc2)n1	?	?	31.6µM*	5.7%	-9.0%	/
Oc1ccc(-c2nc(-c3ccc(O)c(O)c3)cs2)cc1	12.6µM*[quencher]	-24.9%	7.1%	6.1%	3.16µM*	28.2µM*
COc1ccccc1C(=O)NN1C(=O)/C(=C/c2cccn2C)SC1=S	?	-4.1%	-16.5%	-7.8%	?	-26.4%
N#CC(C#N)=C1C=CC=CN1/C(=C\c1ccco1)C(=O)c1ccccc1	?	-2.5%	20µM*	7.7%	14.1µM*	13.5%
O=[N+]([O-])c1ccc(Cl)c2c1C1C=CCC1C(c1ccccn1)N2 (configuration not stated)	?	-8.0%[53 µM]	?	8.8%[53 µM]	25.1µM*	-21.4%
CC(C)(C)c1cc[n+](C2=C([O-])c3ccccc3C(=O)/C2=N\S(=O)(=O)c2ccccc2)cc1	?	-11.6%	?	-6.7%	15.8µM*	?
COCCCNC(=O)c1cccn2c(=O)c3cc4ccccc4cc3nc12	-11.3%	-14.4%	-5.9%	-13.2%	14.1µM*	?
CCCn1nc([N+](=O)[O-])c(C(C#N)c2nc3ccccc3s2)c(Cl)c1=O (configuration not stated)	5.01µM*[quencher]	?	17.8µM*	-6.4%	3.98µM*	-8.1%
CCOC(=O)C1=C(C)N=c2s/c(=C\c3ccncc3)c(=O)n2C1c1ccc2c(c1)OCO2 (configuration not stated)	?	-4.6%	?	6.5%	25.1µM*	?
Clc1cccc(N/N=C/c2ccc(N3CCOCC3)cc2)c1	?	0.2%	14.3%	0.5%	?	-2.9%
CCOc1ccccc1CNC(=O)CN1C(=O)c2cccnc2Oc2ccc(C)cc21	-3.5%	22.4µM*[quencher]	-4.7%	-13.1%	-9.0%	/
O=C1C=CC2=C3c4cc(O)c(O)cc4CC3(O)COC2=C1O (configuration not stated)	3.98µM*[quencher]	?	7.94µM*	6.2%	3.16µM*	2µM*
Cc1ccccc1Nc1c(-c2cc(Br)ccc2F)nc2ccccn12	-15.6%	3.16µM*[quencher]	-4.1%	-3.6%	-8.1%	/
Oc1[nH]c2ccccc2c1N=Nc1nc2ccccc2s1	?	-4.6%	6.6%	5.3%	2µM*	16.4%
Oc1ccc(/C=N/N2CCN(C3c4ccccc4-c4ccccc43)CC2)cc1	?	-0.5%	-9.4%	4.4%	-7.0%	11.0%
CC(C)(C)c1ccc(NC(=O)Nc2ccc(OCC(=O)N3CCOCC3)cc2)cc1	20µM*[quencher]	-0.7%	19.0%	-1.9%	-17.6%	-1.0%
COc1ccc(Cc2nnc(N/N=C/c3ccc(Br)cc3)[nH]c2=O)cc1OC	-13.9%	-6.4%	-11.0%	2.3%	-9.0%	7.6%
CC(C)C(=O)NC(=S)N1CCc2ccccc21	2.6%	-1.0%	5.1%	-9.2%	-1.6%	4.5%
